# Screens (PubChem)
# 697 NFkB inh: inhibitors of the PMA/ionomycin-induced NF-kB reporter in 697 B cells | AID 435022 | 697 B-cell NF-kB luciferase reporter, 16 h | 330,000 tested, 0.33% active | inhibition, % at 4 µM; in the data active means inhibition above about 35%
# Gli-Sufu block: Gli-Sufu pathway antagonism; Sufu-KO-LIGHT fibroblasts, Gli luciferase reporter luminescence; inhibition, % at 5 µM; 340,000 tested, 0.74% active; AID 588413;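 active means inhibition above about 55%, limit read from the data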;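 further: 0% = DMSO-treated cells and 100% = wells with medium but no cells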
# Jurkat NFkB inh: lowers PMA/ionomycin-induced NF-kB signal in Jurkat cells; 330,000 tested, 0.53% active; inhibition, % at 4 µM; PMA/ionomycin-induced NF-kB luciferase reporter, luminescence; in the data active means inhibition above about 50%
# TAG inh: inhibitors of triacylglycerol accumulation; inhibition, % at 12.5 µM; H9c2 cells, Nile Red lipid (TAG) fluorescence; cells loaded with 200 µM oleic acid; 230,000 tested, 0.66% active; AID 651582;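 active means pattern-corrected inhibition of lipid staining of at least 50% with the nuclear-stain viability signal not falling by more than 50%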;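 further: 0% = DMSO wells and 100% = triacsin C control wells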
# H9c2 protect: myocardial damage modulation in H9c2 cells; protection from H2O2 cell death, % at 20 µM; AID 588492; H9c2 cardiomyocytes, H2O2 injury protection, ATPLite, 2 h; 360,000 tested, 0.63% active;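 active means compounds giving at least 50% protection of heart cells from peroxide-induced death in the single-dose screen, raw or plate-pattern-corrected value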;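 further: 0% = DMSO wells with peroxide and 100% = DMSO wells without peroxide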
# COUP-TFII inh: inhibitors of human COUP-TFII (NR2F2); HEK293T NGFI-A luciferase reporter, luminescence; inhibition, % at 8.6 µM; 370,000 tested, 0.7% active; AID 686940;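 active means inhibition above a per-plate cutoff, mean inhibition of test wells between control levels plus 3 SD, cut at about 38% in these data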;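 further: cells cotransfected with COUP-TFII expression vector driving the NGFI-A reporter; 0% = median of COUP-TF2 test wells and 100% = reporter-only cells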
# Target sequence (P24468 whole entry, looked up): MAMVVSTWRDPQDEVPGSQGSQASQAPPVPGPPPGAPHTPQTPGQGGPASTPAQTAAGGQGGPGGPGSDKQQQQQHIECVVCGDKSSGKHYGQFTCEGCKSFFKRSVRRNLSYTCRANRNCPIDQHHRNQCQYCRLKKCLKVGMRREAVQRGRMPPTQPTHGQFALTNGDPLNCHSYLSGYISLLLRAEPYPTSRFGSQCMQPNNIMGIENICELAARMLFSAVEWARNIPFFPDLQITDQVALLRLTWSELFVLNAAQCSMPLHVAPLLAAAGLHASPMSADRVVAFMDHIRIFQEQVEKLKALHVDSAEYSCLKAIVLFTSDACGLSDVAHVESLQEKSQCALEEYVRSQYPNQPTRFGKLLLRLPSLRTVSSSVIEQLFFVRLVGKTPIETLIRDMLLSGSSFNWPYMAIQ
# 697 NFkB conf: inhibitors of the PMA/ionomycin-induced NF-kB reporter in 697 B cells, retest; shares compounds with 697 NFkB inh; 697 B-cell NF-kB luciferase, 16 h; inhibition, % at 4 µM; 2,000 tested, 35% active; AID 449746; in the data active means inhibition mostly above about 28%, no sharp cut-off; inactive means mostly below about 22%
# Starred values were filed as active, the others as inactive; i = inactive; . = not tested or not shown. Hits are enriched below; roughly 2.6% of the tested compounds scored in any of these assays.
SMILES,697 NFkB inh,Gli-Sufu block,Jurkat NFkB inh,TAG inh,H9c2 protect,COUP-TFII inh,697 NFkB conf
O=C(c1ccccc1Cl)N1CCC(Oc2cccnc2)CC1,.,.,.,.,.,-2,.
CC(=O)N1c2cc(S(=O)(=O)N3CCN(c4ccccc4F)CC3)c(Br)cc2CC1C (stereo not drawn),.,.,.,.,.,13,.
O=S(=O)(CC1NCc2ccccc21)NCc1ccc(F)cc1 (stereo not drawn),.,.,.,.,.,-4,.
COCc1cc(CN2CCCC2)c(O)c2ncccc12,-21,4,18,.,11,2,.
Cc1ccc(-c2noc(-c3cccs3)n2)cc1,-307,-91,-146,.,-16,-38,-240
COc1ccc(Nc2nc3ccc(C)cc3cc2C#N)c(OC)c1,-20,-20,-2,.,-5,-16,.
COc1cc(C(=O)Nc2ccc(C(=O)c3cccs3)cc2)cc(OC)c1OC,37*,20,22,16,1,-12,6
C=CCN=C1NC(c2ccccc2C(F)(F)F)C(C(=O)OC)=C(C)N1Cc1cccc(C(F)(F)F)c1 (stereo not drawn),.,.,.,.,.,-7,.
Cc1cc(=O)[nH]c2c(C)cc(S(=O)(=O)N3CCCCC3)cc12,43*,30,-3,43,6,-22,36*
CC(C)C(=O)Nc1cc(S(=O)(=O)N2CCOCC2)ccc1N1CCCCC1,-3,1,-4,2,-1,14,.
CCOc1ccc2[nH]c3c(N4CCN(c5ccccn5)CC4)ncnc3c2c1,45*,44,0,.,-11,26,27
CCN(C(=O)CSc1nc2n[nH]c(C)c2c(=N)n1-c1ccc(Cl)c(C)c1)c1cccc(C)c1,5,9,9,.,-10,-4,.
c1csc(-c2nc(-c3ccc(-c4ccon4)s3)no2)c1,-268,-81,-141,5,-3,-41,-277
COc1ccc(OC)c(-c2cc(C(=O)Nc3cc(C)n(Cc4ccc(Cl)cc4)n3)no2)c1,-28,.,12,.,-4,-7,.
O=c1c(-c2ccc(F)cc2)coc2cc(O)ccc12,-267,-80,-50,.,-7,-43,-142
Cc1ccc(/C=C/C(=O)NC2=NCCS2)cc1,-417,-94,-144,.,-22,-51,-315
Nc1[nH]n(-c2ccccc2)c(=O)c1N=Nc1ccc2c(c1)OCO2,-101,-19,-60,10,-5,-17,.
COc1ccc(NC(=O)c2nnn(Cc3cccc(F)c3)c2N)c(OC)c1,35*,7,16,-18,-21,2,39*
COc1ccc(NC(=O)CN(C)C(=O)C2(c3ccccc3)CCCC2)cc1,71*,31,12,3,10,-4,72*
COc1ccccc1NC(=O)c1ccccc1S(=O)(=O)c1ccccc1[N+](=O)[O-],-25,-1,-6,8,11,14,.
CC1CC(C)CN(S(=O)(=O)c2ccc(C(=O)NCCCn3ccnc3)cc2)C1 (stereo not drawn),70*,0,2,.,-2,.,50*
C#CCN(Cc1ccccc1)S(=O)(=O)C=C,36*,-2,7,.,.,0,30*
Cc1ccc(NC(=O)c2nc[nH]c2C(=O)NCCCNC(=O)c2[nH]cnc2C(=O)Nc2ccc(C)cc2)cc1,36*,-4,-145,47,66*,.,16
O=[N+]([O-])c1cccc(N=Nc2ccc(O)cc2O)c1,.,-11,.,-6,-7,-5,.
COC(=O)[C@]12C[C@H](CC(=O)NCCCCc3ccccc3)C(=O)N(Cc3ccco3)C1=C[C@H](C(C)(C)C)O[C@@H]2C,.,.,.,.,.,-9,.
SMILES,697 NFkB inh,Gli-Sufu block,Jurkat NFkB inh,TAG inh,H9c2 protect,COUP-TFII inh,697 NFkB conf
CCN(CC)C(=O)N1c2ccccc2C=Cc2ccccc21,i,1,-72,-5,-4,-21,i
COc1ccc(Cl)cc1NC(=O)c1cnc2sccn2c1=O,-31,-19,-64,8,1,-1,.
Cc1cc(C)nc(Nc2nc3ccccc3s2)n1,-223,-71,-148,-6,5,-22,.
CCn1cc(C(=O)NCCCOC(C)C)c(=O)c2cc(S(=O)(=O)N3CCCC3)ccc21,-28,-23,-5,.,1,-4,.
Cc1nc2c(ccc3nc(NC(=O)c4ccc5c(c4)OCCO5)sc32)s1,-255,-107,-116,.,-21,-50,-223
Cc1ccccc1C(=O)N[C@@H](CC(C)C)C(=O)N1CCC[C@H]1C(=O)NCc1ccccc1,.,.,.,.,.,-9,.
